Records with an inconclusive call do not appear. Active and inactive are the calls of the source. Calls follow the shape of the dose curve; as a rule, active = well fitted curve in the direction sought with a large enough effect; inconclusive = small, poorly fitted or top-dose-only effect, or another doubt; inactive = no such curve, though single readings can be large; an effect the other way counts as inactive or inconclusive.
Experiments:
[1] = qHTS of pediatric cancer cell lines to identify multiple opportunities for drug repurposing: Primary screen for BT-37 cells (AID 1347094); also: potency is read from the fitted curve at half-maximal effect
Summary of the method: (§1)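 Readout: CellTiter-Glo luminescence, 48 h treatment. Controls DMSO (neutral) and bortezomib 2.3 µM final (positive). Potency and efficacy taken from primary-screen concentration-response curves.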

[2] = qHTS of pediatric cancer cell lines to identify multiple opportunities for drug repurposing: Primary screen for NB-EBc1 cells (AID 1347095); also: potency is read from the fitted curve at half-maximal effect
Summary of the method: as §1

[3] = qHTS of pediatric cancer cell lines to identify multiple opportunities for drug repurposing: Primary screen for U-2 OS cells (AID 1347096); also: nearly all actives have a fitted effect of over 50% in size; also: potency is read from the fitted curve at half-maximal effect
Summary of the method: (§2)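 Cells (500-1,000/well) in growth media were settled 5 h at 37 degrees C, then given compounds for 48 h. Viability was read as CellTiter-Glo luminescence. Primary runs used MIPE at 11 points (0.78 nM-46 µM) and NPC at 8 points (0.59 nM-46 µM); follow-ups used 11 points.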

[4] = qHTS of pediatric cancer cell lines to identify multiple opportunities for drug repurposing: Primary screen for Saos-2 cells (AID 1347097); also: nearly all actives have a fitted effect of over 40% in size; also: potency is read from the fitted curve at half-maximal effect
Summary of the method: as §1

[5] = qHTS of pediatric cancer cell lines to identify multiple opportunities for drug repurposing: Primary screen for SK-N-SH cells (AID 1347098); also: nearly all actives have a fitted effect of over 65% in size; also: potency is read from the fitted curve at half-maximal effect
Summary of the method: (§3)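 Cells (500-1,000/well) rested 5 h, then received compounds for 48 h; metabolically active cells were measured by CellTiter-Glo luminescence. Final concentrations spanned up to 46 µM (MIPE, 11-point) or 0.59 nM-46 µM (NPC, 8-point) in primary screens, 11-point in follow-ups.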

[6] = qHTS of pediatric cancer cell lines to identify multiple opportunities for drug repurposing: Primary screen for LAN-5 cells (AID 1347100); also: potency is read from the fitted curve at half-maximal effect
Summary of the method: as §2

[7] = qHTS of pediatric cancer cell lines to identify multiple opportunities for drug repurposing: Primary screen for BT-12 cells (AID 1347101); also: nearly all actives have a fitted effect of over 25% in size; also: potency is read from the fitted curve at half-maximal effect
Summary of the method: as §3

[8] = qHTS of pediatric cancer cell lines to identify multiple opportunities for drug repurposing: Primary screen for Rh18 cells (AID 1347102); also: nearly all actives have a fitted effect of over 65% in size; also: potency is read from the fitted curve at half-maximal effect
Summary of the method: as §2

[9] = qHTS of pediatric cancer cell lines to identify multiple opportunities for drug repurposing: Primary screen for control Hh wild type fibroblast cells (AID 1347106); also: nearly all actives have a fitted effect of over 55% in size; also: potency is read from the fitted curve at half-maximal effect
Summary of the method: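 Viability after 48 h compound treatment at 37C, 500-1,000 cells/well, read as ATP luminescence with CellTiter-Glo. Primary screens used 11-point (MIPE, 0.78 nM-46 µM) or 8-point (NPC, 0.59 nM-46 µM) final concentrations; follow-up screens used 11-point dilutions.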

[10] = qHTS of pediatric cancer cell lines to identify multiple opportunities for drug repurposing: Primary screen for NB1643 cells (AID 1347099); also: nearly all actives have a fitted effect of over 50% in size; also: potency is read from the fitted curve at half-maximal effect
Summary of the method: as §1

[11] = qHTS of pediatric cancer cell lines to identify multiple opportunities for drug repurposing: Primary screen for OHS-50 cells (AID 1347103); also: nearly all actives have a fitted effect of over 40% in size; also: potency is read from the fitted curve at half-maximal effect
Summary of the method: as §3

[12] = qHTS of pediatric cancer cell lines to identify multiple opportunities for drug repurposing: Primary screen for RD cells (AID 1347104); also: nearly all actives have a fitted effect of over 55% in size; also: potency is read from the fitted curve at half-maximal effect
Summary of the method: as §1

[13] = qHTS of pediatric cancer cell lines to identify multiple opportunities for drug repurposing: Primary screen for MG 63 (6-TG R) cells (AID 1347105); also: nearly all actives have a fitted effect of over 50% in size; also: potency is read from the fitted curve at half-maximal effect
Summary of the method: as §1

[14] = qHTS of pediatric cancer cell lines to identify multiple opportunities for drug repurposing: Primary screen for Rh41 cells (AID 1347108); also: nearly all actives have a fitted effect of over 70% in size; also: potency is read from the fitted curve at half-maximal effect
Summary of the method: as §1

[15] = qHTS of pediatric cancer cell lines to identify multiple opportunities for drug repurposing: Primary screen for Rh30 cells (AID 1347107); also: nearly all actives have a fitted effect of over 75% in size; also: potency is read from the fitted curve at half-maximal effect
Summary of the method: as §2

[16] = qHTS of pediatric cancer cell lines to identify multiple opportunities for drug repurposing: Confirmatory screen for NB1643 cells (AID 1347109); also: nearly all actives have a fitted effect of over 45% in size; also: potency is read from the fitted curve at half-maximal effect
Summary of the method: as §2

[17] = qHTS of pediatric cancer cell lines to identify multiple opportunities for drug repurposing: Confirmatory screen for SK-N-MC cells (AID 1347111);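 also: potency is read from the fitted curve at half-maximal effect; cells exposed to compound for 48 h before the readout; nearly all actives have a fitted effect of over 70% in size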
Summary of the method: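 Metabolically active cells were quantified by ATP-dependent luminescence (CellTiter-Glo, 15 min at room temperature) following 48 h treatment. Cells had been plated at 500-1,000 per well and settled for 5 h beforehand.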

[18] = qHTS of pediatric cancer cell lines to identify multiple opportunities for drug repurposing: Confirmatory screen for LAN-5 cells (AID 1347113); also: nearly all actives have a fitted effect of over 65% in size; also: potency is read from the fitted curve at half-maximal effect
Summary of the method: as §2

[19] = qHTS of pediatric cancer cell lines to identify multiple opportunities for drug repurposing: Confirmatory screen for A673 cells (AID 1347110);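 also: cells exposed to compound for 48 h before the viability read; nearly all actives have a fitted effect of over 65% in size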; also: potency is read from the fitted curve at half-maximal effect
Summary of the method: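 A673 cells at 500-1,000 cells/well were dosed 5 h after plating, in dilution series up to 46 uM final; primary runs used 8 or 11 points and confirmatory runs used 11 points. Viability was read by CellTiter-Glo luminescence after 48 h, against DMSO and 2.3 uM bortezomib controls.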

[20] = qHTS of pediatric cancer cell lines to identify multiple opportunities for drug repurposing: Confirmatory screen for BT-12 cells (AID 1347112); also: nearly all actives have a fitted effect of over 55% in size
Summary of the method: as §2

Measured: Potency

O=C1CSC(=O)N1C(CCc1ccncc1)COc1ccc(-c2cccc([N+](=O)[O-])c2)cc1 (configuration not stated)
active: [1] 15.3 µM | [2] 18.7 µM | [5] 4.82 µM | [6] 14.8 µM | [7] 6.85 µM
inactive: [3] | [4] | [8] | [9]

C[C@H](NCc1ccc(OCc2cccc(F)c2)cc1)C(N)=O
active: [1] 19.3 µM | [2] 10.5 µM | [3] 18.7 µM | [4] 16.6 µM | [5] 30.4 µM | [10] 14.8 µM | [6] 7.43 µM | [8] 20.9 µM | [11] 4.85 µM | [12] 16.6 µM | [13] 18.7 µM | [14] 18.7 µM

C[C@@]12C[C@@]3(O)O[C@@H](O1)[C@]1(COC(=O)c4ccccc4)[C@@H]3C[C@@]12O[C@@H]1O[C@H](CO)[C@@H](O)[C@H](O)[C@@H]1O
not listed: [10] | [15] | [16] | [17] | [18] | [19] | [20]
inactive: all other assays above

COc1cc(OC)cc(-c2ccc3ncc4ccc(=O)n(-c5ccc(N6CCNCC6)c(C(F)(F)F)c5)c4c3c2)c1
active: [1] 15.3 µM | [2] 3.72 µM | [3] 14.8 µM | [4] 13.2 µM | [5] 7.64 µM | [10] 11.8 µM | [7] 19.3 µM | [8] 14.8 µM | [11] 4.32 µM | [12] 8.33 µM | [13] 14.8 µM | [9] 20.9 µM | [15] 16.6 µM | [14] 3.72 µM

CCCNS(=O)(=O)Nc1ncnc(OCCOc2ncc(Br)cn2)c1-c1ccc(Br)cc1
not listed: [7] | [10] | [14] | [16] | [17] | [18] | [19] | [20]
inactive: all other assays above

C[C@H]1[C@@H](OC(=O)CCC(=O)O)O[C@@H]2O[C@@]3(C)CC[C@@H]4[C@H](C)CC[C@@H]1[C@@]24OO3
active: [1] 3.85 µM | [2] 1.66 µM | [5] 13.6 µM | [6] 3.32 µM | [7] 1.22 µM | [8] 14.8 µM | [11] 1.09 µM | [12] 1.66 µM | [13] 18.7 µM | [14] 2.35 µM | [16] 14.7 µM | [17] 3.29 µM | [18] 16.5 µM
inactive: [3] | [4] | [9]

CC(=O)O[C@H]1C[C@@H]2CC[C@H]3[C@H]4C[C@H]([N+]5(C)CCCCC5)[C@@H](OC(C)=O)[C@@]4(C)CC[C@@H]3[C@@]2(C)C[C@H]1N1CCCCC1
active: [17] 3.29 µM | [18] 4.14 µM
not listed: [10] | [14] | [15] | [16] | [19] | [20]
inactive: all other assays above

Cc1cnc(Nc2ccc(CN3CCOCC3)cc2)nc1Nc1cccc(S(=O)(=O)NC(C)(C)C)c1
active: [1] 17.2 µM | [2] 2.64 µM | [3] 7.43 µM | [4] 3.72 µM | [10] 3.72 µM | [6] 1.32 µM | [7] 9.68 µM | [8] 3.72 µM | [11] 2.17 µM | [12] 6.62 µM | [13] 3.72 µM | [9] 11.8 µM | [15] 6.62 µM | [14] 3.32 µM | [16] 5.85 µM | [19] 13.1 µM | [17] 5.22 µM | [18] 14.7 µM

C#C[C@]1(O)CC[C@@H]2[C@@H]3CCC4=CC(=O)CC[C@@H]4[C@H]3CC[C@@]21CC
inactive: [1] | [2] | [3] | [4] | [10] | [6] | [7] | [8] | [12] | [13] | [9]

O=C(O)C=Cc1ccc(Cn2ccnc2)cc1
not listed: [5] | [10] | [16] | [17] | [18] | [19] | [20]
inactive: all other assays above

NC(=O)c1ncn([C@@H]2O[C@H](CO)[C@@H](O)[C@@H]2O)c1O
not listed: [5] | [16] | [17] | [18] | [19] | [20]
inactive: all other assays above

C=C1C(=CC=C2CCC[C@]3(C)[C@@H]([C@H](C)CCCC(C)(C)O)CC[C@@H]23)C[C@@H](O)C[C@@H]1O
inactive: [9] | [16] | [18]
active: [1] 6.85 µM | [2] 2.96 µM | [3] 18.7 µM | [4] 14.8 µM | [10] 2.35 µM | [6] 1.66 µM | [7] 6.85 µM | [8] 5.26 µM | [11] 7.69 µM | [12] 9.35 µM | [13] 11.8 µM | [14] 5.9 µM

C[C@H](NC(=O)Cc1cc(F)cc(F)c1)C(=O)N[C@H](C(=O)OC(C)(C)C)c1ccccc1
inactive: [1] | [2] | [3] | [4] | [6] | [7] | [8] | [12] | [9] | [15]

CCCCC(=O)O[C@]1(C(=O)CO)[C@@H](C)C[C@H]2[C@@H]3CCC4=CC(=O)C=C[C@]4(C)[C@@]3(F)[C@@H](O)C[C@@]21C
active: [17] 18.5 µM
not listed: [4] | [14]
inactive: all other assays above

Cc1ccccc1C(=O)Nc1ccc(C(=O)N2CCCC(O)c3cc(Cl)ccc32)c(C)c1 (configuration not stated)
not listed: [4] | [13] | [16] | [17] | [18] | [19] | [20]
inactive: all other assays above

O=[N+]([O-])c1cn2c(n1)OC[C@@H](OCc1ccc(OC(F)(F)F)cc1)C2
inactive: [1] | [2] | [3] | [4] | [6] | [12] | [13] | [9] | [15]

CC(C)(O)[C@H]1CC[C@@](C)([C@H]2[C@@H](O)C[C@@]3(C)[C@@H]4C[C@H](O[C@@H]5O[C@H](CO)[C@@H](O)[C@H](O)[C@@H]5O)[C@H]5C(C)(C)[C@@H](O[C@@H]6OC[C@@H](O)[C@H](O)[C@@H]6O)CC[C@@]56C[C@@]46CC[C@]23C)O1
not listed: [5] | [8] | [14] | [16] | [17] | [18] | [19] | [20]
inactive: all other assays above

CCn1c(=O)c2c(nc(C=Cc3ccc(OC)c(OC)c3)n2C)n(CC)c1=O
inactive: [1] | [2] | [3] | [4] | [6] | [7] | [8] | [13] | [9] | [15]

O=C(O)[C@H](CC(=O)N1C[C@@H]2CCCC[C@H]2C1)Cc1ccccc1
not listed: [5] | [16] | [17] | [18] | [19] | [20]
inactive: all other assays above

COc1cc([C@@H]2c3cc4c(cc3[C@@H](O[C@@H]3O[C@@H]5CO[C@@H](c6cccs6)O[C@@H]5[C@H](O)[C@@H]3O)[C@H]3COC(=O)[C@H]23)OCO4)cc(OC)c1O
active: [1] 0.217 µM | [2] 0.0372 µM | [3] 3.72 µM | [4] 0.59 µM | [10] 0.132 µM | [6] 0.0372 µM | [7] 6.11 µM | [11] 0.485 µM | [12] 2.96 µM | [19] 0.657 µM | [17] 0.104 µM

COc1ccnc2[nH]cc(C(=O)C(=O)N3CCN(C(=O)c4ccccc4)C[C@@H]3C)c12
inactive: [1] | [2] | [3] | [4] | [6] | [7] | [11] | [13] | [9] | [15] | [14]

CN(N=O)C(=O)N[C@H]1C(O)OC(CO)[C@@H](O)[C@H]1O (some centres not stated)
not listed: [5] | [8] | [11] | [16] | [17] | [18] | [19] | [20]
inactive: all other assays above

CC(C)(O)CC[C@@H](O)[C@](C)(O)[C@H]1CC[C@@]2(O)C3=CC(=O)[C@@H]4C[C@@H](O)[C@@H](O)C[C@]4(C)[C@@H]3CC[C@]12C
not listed: [5] | [10] | [12] | [16] | [17] | [18] | [19] | [20]
inactive: all other assays above

C[C@@H]1[C@H](C)CC[C@]2(C(=O)O)CC[C@]3(C)C(=CC[C@@H]4[C@@]5(C)C[C@@H](O)[C@H](O)[C@@](C)(CO)[C@H]5CC[C@]43C)[C@@H]12
not listed: [4] | [11] | [14] | [16] | [17] | [18] | [19] | [20]
inactive: all other assays above

C[C@H](O)[C@@H]1C(=O)N2C(C(=O)O)=C(S[C@@H]3CN[C@H](CNS(N)(=O)=O)C3)[C@@H](C)[C@@H]12
not listed: [5] | [16] | [17] | [18] | [19] | [20]
inactive: all other assays above

CCCc1nc(C(C)(C)O)c(C(=O)O)n1Cc1ccc(-c2ccccc2-c2nn[nH]n2)cc1
not listed: [5] | [10] | [16] | [17] | [18] | [19] | [20]
inactive: all other assays above
